MARV entry inh = blocks Marburg virus binding to or entry into cells; Marburg virus pseudotyped entry inhibition, cell reporter; Potency, µM (series often up to 37.8 µM), for inactives: at the highest dose activity change, negative = inhibition, usual class: inhibitors; 1.8% of 300,000 active; AID 540276; calls by dose curve; tested in HEK293 cells; also: potency is read from the fitted curve at half-maximal effect; % is scaled to controls: 0 for no effect and ±100 for the full control effect
Lassa entry inh = blocks Lassa virus binding to or entry into cells; 1.2% of 300,000 active; Lassa virus pseudotype entry inhibition, cell reporter; AID 540256; Potency, µM (top dose mostly 37.9 µM), inactives show at the top dose activity change, negative = inhibition, usual class: inhibitors; calls by dose curve; tested in HEK293 cells; also: potency is read from the fitted curve at half-maximal effect; % is scaled to controls: 0 for no effect and ±100 for the full control effect; nearly all actives have a fitted effect of over 50% in size
HCV inhibitor = HCV inhibition; 3.4% of 340,000 active; Huh7.5.1 HCVcc-Cre infection, luciferase reporter, 44 h; Potency, µM (top dose mostly 41.8 µM), for the others: at the top dose activity change, negative = inhibition, most hits filed as inhibitors; active = well fitted inhibition curve with a large enough effect; inconclusive = small, poorly fitted or top-dose-only effect, or another doubt; inactive = no such curve, though single readings can be large or run the other way; also: potency is read from the fitted curve at half-maximal effect; % is scaled to controls: 0 for no effect and ±100 for the full control effect
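Infectious HCV cell culture screen: compound-treated cells (1,000/well, pre-plated 4 h) are infected with HCVcc-Cre at roughly 0.5 moi and grown 44 h. Infection is quantified by luciferase signal after 15 min substrate incubation at room temperature.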
HCMV inh = blocks human cytomegalovirus replication. AID 1259415. activity change, negative = inhibition, % at 57.5 µM. HFF cells, HCMV-luciferase reporter, 72 h; hits give low values. 4.5% of 410,000 active; in the data active = activity change below about -60%; inconclusive = no clear call, values can overlap the other calls; inactive = above about -39%; also: % is scaled to controls: 0 for no effect and ±100 for the full control effect
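Two-dose cell screen: HFF monolayers treated with compounds and infected with luciferase-expressing HCMV at 1 PFU/cell, 72 h at 37C, then lysed for luciferase measurement.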
FMDV inh = foot and mouth disease virus antiviral activity. FMDV antiviral cell-based qHTS. Potency, µM (top dose mostly 57.9 µM), without a hit: at the top dose activity change, negative = inhibition, usual class: inhibitors. 1.2% of 410,000 active; calls by dose curve; tested in HEK293T cells; also: read-out not given here; potency is read from the fitted curve at half-maximal effect; % is scaled to controls: 0 for no effect and ±100 for the full control effect; nearly all actives have a fitted effect of over 45% in size
SARS PLpro yeast = inhibitors of SARS-CoV papain-like protease in yeast. S. cerevisiae expressing SARS-CoV PLpro, growth rescue. Potency, µM (titrated, usually from 32.9 µM), for the others: top-dose activity, positive = growth rescue, hits mostly activators. 0.19% of 330,000 active. AID 485353; calls by dose curve; also: potency is read from the fitted curve at half-maximal effect; 0% is about no effect; nearly all actives have a fitted effect of over 55% in size
* hit, by the source's call; ! = not active in a repeat; [ ] = remark or other dose. An excerpt weighted towards active compounds, which were near 8% of everything screened.

COc1ccc(CCNC(=O)c2ccc3nc(-c4ccco4)c(-c4ccco4)nc3c2)cc1OC was read as MARV entry inh 10µM*, Lassa entry inh 8.2µM*, HCV inhibitor 2.8µM*, FMDV inh 16µM* and SARS PLpro yeast -9%.
CCOC(=O)c1c(NC(=O)CN(CC)CC)sc2c1CCC2 was read as MARV entry inh -27%, Lassa entry inh -27%, HCV inhibitor inconclusive, HCMV inh 76 and SARS PLpro yeast -11%.
`Cc1[nH]c2ccccc2c1/C=C/c1nc2ccccc2c(=O)n1-c1cccc([N+](=O)[O-])c1` gave MARV entry inh inconclusive, Lassa entry inh inconclusive, HCV inhibitor 8%, HCMV inh -86*, FMDV inh -15% and SARS PLpro yeast 8%.
Screening CCSC1(SCC)N=C(N)C2(C#N)C(c3ccc(OC)c(OC)c3OC)C12C#N (centres undefined) returned MARV entry inh inconclusive, Lassa entry inh inconclusive, HCV inhibitor 8.9µM*, HCMV inh 3, FMDV inh 25µM* and SARS PLpro yeast 0%.
Screening Cc1cc2c(n1-c1ccc(C(=O)NCCc3ccc(Cl)cc3)cc1)CCCC2 returned Lassa entry inh inconclusive, HCMV inh -22 and FMDV inh -9%.
`COc1ccc(S(=O)(=O)N2CCCCC2)cc1NCC(=O)Nc1ccc(C)cc1` gave MARV entry inh -2%[46.1 µM], Lassa entry inh inconclusive, HCV inhibitor inconclusive, HCMV inh 1, FMDV inh -29% and SARS PLpro yeast 0%.
COc1ccc(NC(=O)c2nc[nH]c2C(=O)N[C@@H](C)C(=O)OC(C)(C)C)cc1 was read as HCV inhibitor -14%, HCMV inh 50, FMDV inh 6% and SARS PLpro yeast 1%.
Cc1cccc(C(=O)N[C@H](C(=O)Nc2nc3ccccc3[nH]2)C(C)C)c1 was read as HCV inhibitor -24%, HCMV inh -81*, FMDV inh -25% and SARS PLpro yeast 0%.
NS(=O)(=O)c1ccc(CNC(=O)/C=C/c2cccc(Cl)c2)cc1 was read as MARV entry inh 27%, Lassa entry inh 1%, HCV inhibitor 2%, HCMV inh 5, FMDV inh -17% and SARS PLpro yeast 21%.
`CC1(C)S[C@@H]2[C@H](N3C(=O)C(c4ccccc4)NC3(C)C)C(=O)N2[C@H]1C(=O)O` (some centres undefined) gave FMDV inh 27%.
CC(=O)c1sc(N/N=C\c2cccc(Br)c2)nc1C was read as MARV entry inh inconclusive, Lassa entry inh 14µM*, HCV inhibitor 1%, HCMV inh -13, FMDV inh -11% and SARS PLpro yeast -11%.
For CCOC(=O)C1CCC(CN(Cc2ccccc2)S(=O)(=O)c2ccc([N+](=O)[O-])cc2)CC1 (centres undefined) the results were MARV entry inh -22%, Lassa entry inh -20%, HCV inhibitor 3%, HCMV inh 50, FMDV inh inconclusive and SARS PLpro yeast -33%.
COc1ccccc1OCCSc1nnc(C)n1-c1ccccc1 was read as MARV entry inh -12%[46.1 µM], Lassa entry inh -6%, HCV inhibitor 20%, HCMV inh 26, FMDV inh 17% and SARS PLpro yeast 4%.
For O=[N+]([O-])c1ccc2c3n([n+]([O-])c2c1)CCN=C3c1ccc(Cl)cc1 the results were HCV inhibitor inconclusive, HCMV inh -2, FMDV inh 9% and SARS PLpro yeast 3%.
`C=CC[n+]1c(/C=C/c2ccc(OC(C)=O)c(OC)c2)ccc2ccccc21` gave HCV inhibitor inconclusive, HCMV inh -100*, FMDV inh -22% and SARS PLpro yeast 0%.
For COc1ccccc1/C=C/C=N/NC(=O)Cc1cccs1 the results were MARV entry inh inconclusive, Lassa entry inh 0.12µM*, HCV inhibitor inconclusive, HCMV inh 21, FMDV inh 46% and SARS PLpro yeast 7%.
`CCOC(=O)CCS(=O)(=O)c1nc(-c2ccccc2)cc(C(F)(F)F)n1` gave MARV entry inh 6.3µM*, Lassa entry inh 13µM*, HCV inhibitor 10µM*, FMDV inh 20µM* and SARS PLpro yeast -30%.
Cc1cc(C(=O)NC2CCCc3c2cnn3-c2cccc(C)c2C)n(C)n1 (centres undefined) was read as HCV inhibitor 0.32µM*, HCMV inh -40, FMDV inh inconclusive and SARS PLpro yeast -2%.
COc1ccc(-n2c(=S)[nH]c3ccccc3c2=S)cc1 was read as HCV inhibitor -1%, HCMV inh -64*, FMDV inh 33% and SARS PLpro yeast 2%.
`O=C(c1ccc2c(c1)N(Cc1ccccc1)C(=O)c1ccccc1S2=O)N1CCC(Cc2ccccc2)CC1` (centres undefined) gave MARV entry inh inconclusive, Lassa entry inh inconclusive, HCMV inh -76* and FMDV inh inconclusive.
For O=C(Nc1ccc(F)cc1)Nc1nnc(-c2ccncc2)s1 the results were MARV entry inh -1%, Lassa entry inh inconclusive, HCV inhibitor 25µM*, HCMV inh -95*, FMDV inh inconclusive and SARS PLpro yeast -4%.
Cc1c(N2C(=O)/C(=C3\C(=O)N(CC(=O)O)c4ccccc43)SC2=S)c(=O)n(-c2ccccc2)n1C was read as HCV inhibitor 15%, HCMV inh 45, FMDV inh 25µM* and SARS PLpro yeast 1%.
CCCCN(C)CCNC(=O)c1c2c(nc3ccccc13)C(=O)N(C1CCCCC1)C2 was read as Lassa entry inh -1%[46.1 µM], HCMV inh 31 and FMDV inh -6%.
`CCn1c(SCC(N)=O)nc2cc(S(=O)(=O)N3CCOCC3)ccc21` gave MARV entry inh 12%[46.1 µM], Lassa entry inh -4%, HCV inhibitor 4%, HCMV inh 18, FMDV inh 0% and SARS PLpro yeast 1%.
Screening CCOC(=O)c1ccccc1NC(=O)Cn1c(-c2nonc2N)nc2ccccc21 returned MARV entry inh 0.052µM*, Lassa entry inh inconclusive, HCV inhibitor inconclusive, HCMV inh -74*, FMDV inh 0% and SARS PLpro yeast 4%.
`COc1cc(CNc2ccc3[nH]c(=O)[nH]c3c2)ccc1OCc1ccccc1C` gave MARV entry inh -22%, Lassa entry inh -11%, HCV inhibitor -38%, HCMV inh -70*, FMDV inh inconclusive and SARS PLpro yeast -2%.
O=C(N/N=C/c1cccs1)c1cc(-c2ccncc2)nc2ccccc12 was read as MARV entry inh -37%, Lassa entry inh inconclusive, HCV inhibitor inconclusive, HCMV inh -72*, FMDV inh inconclusive and SARS PLpro yeast 24%.
Screening CN(C)CC(CCC(CN(C)C)C(O)(c1ccccc1)c1ccccc1)C(O)(c1ccccc1)c1ccccc1 (centres undefined) returned MARV entry inh inconclusive, Lassa entry inh inconclusive, HCV inhibitor 11µM*, HCMV inh -98*, FMDV inh -17% and SARS PLpro yeast 1%.
For NC(=O)c1c(/N=C/c2cccnc2)sc2c1CCCC2 the results were MARV entry inh -20%, Lassa entry inh 18%, HCV inhibitor -11%, HCMV inh -27, FMDV inh 60% and SARS PLpro yeast 0%.
